MenB inh: Mtb MenB enzyme inhibition; 100,000 compounds, 0.43% hits; MenB enzyme assay, absorbance read-out; AID 540299; inhibition, % (concentration not given with the values); in the data active means inhibition above about 21%, passing the limit was not always enough
PV pol inh: inhibitors of poliovirus RNA polymerase binding and polymerization | P03300 | poliovirus polymerase elongation, fluorescence polarization; hits give low values | % elongation, % (compound at 16.7 µg/mL) | 150,000 compounds, 0.66% hits; in the data active means % elongation below about 90%
Mtb MbtI inh: blocks the Mycobacterium tuberculosis siderophore enzyme MbtI; P9WFX0; purified MbtI enzyme, fluorescence intensity read-out; inhibition, % (concentration not given with the values); 100,000 compounds, 0.89% hits; in the data active means inhibition mostly above about 56%, no sharp cut-off; inactive means mostly below about 77%
The depositor's hits bear a star; x = no result given; ! = not confirmed by another sample. Shown are actives, neighbours in structure and some others; about 1.4% of the full set was active somewhere.

SMILES	MenB inh	PV pol inh	Mtb MbtI inh
CN(C)C(=S)Nc1ccccc1N1CCOCC1	-11	98	95*
Cc1cc(/C(O)=C2\C(=O)C(=O)N(CCCN(C)C)C2c2ccc(O)cc2)ccc1OCC(C)C (stereo not drawn)	22	104	-3
C[N+]1(CCOc2ccccc2)Cc2ccccc2C1	4	100	-4
CS(=O)(=O)N1Cc2ccccc2CC1C(=O)OCC(=O)N1CC(=O)Nc2ccccc21 (stereo not drawn)	-34	102	-12
COC(=O)c1cc(CSc2nnc3c(Cl)cc(Cl)cn23)oc1C	-9	103	-4
C=CCN=c1scc(-c2ccco2)n1/N=C/c1c[nH]c2ccccc12	-43	109	0
C=C(C)C1CC=C(C)/C(=N\NC(=O)c2ccc(O)cc2)C1 (stereo not drawn)	4	102	2
O=C1CCCC2=C1C(c1ccccn1)C1=C(CCCC1=O)N2	-61	101	100
CCOC(=O)C(C(O)c1ccccc1)N1CCN(S(=O)(=O)c2ccc(C)cc2)CC1 (stereo not drawn)	3	102	0
Cc1n[nH]c(=S)n1/N=C\c1ccco1	8	90*	36
CCNc1nc(NCC)n2c(SCC(=O)Nc3ccc(CC)cc3)nnc2n1	-68	104	87*
Cc1ccc(S(=O)(=O)NCC(=O)OCc2cc(=O)n3cc(C)ccc3n2)cc1	3	99	80
COc1ccc(-c2n[nH]c(=S)n2/N=C/c2ccccc2Br)cc1OC	-45	100	44
CCCC/C(C)=N/n1c(-c2ccco2)csc1=NC	-40	133	19
O=C(COC(=O)C1CCC1)NC12CC3CC(CC(C3)C1)C2	x	100	-8
CC1(C)Cc2[nH]c(=S)c(C#N)cc2CO1	-85	101	92
O=c1c2ccccc2nc(-c2ccccc2)n1-c1ccccc1	-13	105	x
COCCn1c(C)c(C(=O)O)sc1=S	12	97	10
CC1=CC(=O)C(CCCCCC2=CC(=O)C(C)=CC2=O)=CC1=O	7	103	95*
CCCn1c(SCc2nc(N)nc(Nc3ccc(C)cc3)n2)n[nH]c1=O	-3	108	-2
N#CC1=CS/C(=C2\C(=O)NN(c3ccccc3)C2=O)SC1=N	-32	99	x
CCc1cc(=O)oc2c(C)c(OCC(=O)Nc3ccc(S(=O)(=O)N(CC)CC)cc3)ccc12	x	112	x
O=C(COc1ccccc1)c1c[nH]c2ccccc12	-13	100	-2
CCc1cccc(NC(=O)CN(C)Cc2ccccc2OC)c1	-13	103	-17
C=CCn1c(CSCc2ccc(F)cc2)n[nH]c1=S	-15	97	64*
SMILES	MenB inh	PV pol inh	Mtb MbtI inh
O=C(c1cccs1)N1CCN(C/C=C/c2ccccc2)CC1	43*	101	-7
Cc1c(N=c2c(=O)c3ccccc3c2=O)c(=O)n(-c2ccccc2)n1C	-44	63*	9
Cc1n[nH]c(C)c1NC(=O)CN(C)c1nc(-c2cccnc2)nc2ccccc12	-28	x	4
CCN(CC)N=Nc1ccc(NC(C)=O)cc1	10	106	90*
c1cncc(CNCCN2CCOCC2)c1	65*	102	-8
COCCn1c(C)cc(C(=O)CSc2nc3ccc(C)cc3[nH]2)c1C	-10	104	2
O=C(NCCN1CCCC1)c1ccco1	12	102	-3
CCOc1cc(S(=O)(=O)NCCc2ccc(OC)c(OC)c2)c(OCC)cc1-n1cnnn1	44*	103	-18
CCCNc1sc(S(=O)(=O)CC)nc1S(=O)(=O)c1ccc(C)cc1	-13	99	12
O=C1C=C2N(c3ccccc3)CCOC2(O)c2ccccc21 (stereo not drawn)	-48	37*	x
CCC(C)NC(=S)Nc1ccccc1 (stereo not drawn)	30*	98	-6
COCCCn1c(SCc2ccc(C(=O)O)cc2)n[nH]c1=O	-33	103	-6
Cc1cccc(C(=O)c2c(N3CCOCC3)[nH]c(=O)c3ccccc23)c1	-25	68*	0
Clc1cccc(CNCc2cccs2)c1	38*	102	1
CN(CC(=O)Nc1ccc(N2CCOCC2)cc1)CC(=O)Nc1cccc(Br)c1	-2	105	-14
Cc1cccc(N2CCN(c3nc4ccccc4c(=O)n3Cc3ccccc3)CC2C)c1 (stereo not drawn)	-16	105	6
CC(C)C(NC(=O)OCc1ccccc1)C(=O)Oc1ccc2c(=O)c(Oc3ccccc3)coc2c1 (stereo not drawn)	-29	108	x
O=c1oc2c3c(ccc2c2ccccc12)OCN(Cc1cccc(Cl)c1)C3	x	85*	x
COC(=O)c1sccc1Oc1ccc(C(F)(F)F)cc1NC(=O)/C=C/C(=O)O	-5	103	-8
Nc1cccc(NC(=O)c2ccccc2)c1	-16	98	10

Source: PubChem BioAssay
